Laboratory results as given in PubChem BioAssay (Tox21).
Records with an inconclusive call do not appear. Activity calls are given as the source filed them. Unless noted, calls come from the whole dose curve; as a rule, active = well fitted curve in the direction sought with a large enough effect in the repeat runs; inconclusive = weak or mixed curves; inactive = no such curve, though single readings can be large; an effect the other way counts as inactive or inconclusive.

What was measured:
[1] = qHTS assay to identify small molecule antagonists of the estrogen receptor alpha (ER-alpha) signaling pathway using the BG1 cell line in the presence of 0.1 nM 17-beta-estradiol - cell viability counter screen (AID 1259241); note: nearly all actives have a fitted effect of over 40% in size
In short: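 Cytotoxicity counter-screen: live-cell protease activity measured by fluorescence (30 min reagent step) in the same wells. Cells were VM7Luc4E2 with endogenous ER-alpha and ERE-driven luciferase, treated 22 hr at 37C alongside 0.1 nM 17beta-estradiol final.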

[2] = molecular target: Estrogen receptor (Homo sapiens) (UniProt P03372); test: qHTS assay to identify small molecule antagonists of the estrogen receptor alpha (ER-alpha) signaling pathway using the BG1 cell line in the presence of 0.1 nM 17-beta-estradiol (AID 1259244); note: nearly all actives have a fitted effect of over 50% in size; note: potency is the fitted concentration of half-maximal effect
Chain of Estrogen receptor (Homo sapiens) (P03372 whole entry, looked up): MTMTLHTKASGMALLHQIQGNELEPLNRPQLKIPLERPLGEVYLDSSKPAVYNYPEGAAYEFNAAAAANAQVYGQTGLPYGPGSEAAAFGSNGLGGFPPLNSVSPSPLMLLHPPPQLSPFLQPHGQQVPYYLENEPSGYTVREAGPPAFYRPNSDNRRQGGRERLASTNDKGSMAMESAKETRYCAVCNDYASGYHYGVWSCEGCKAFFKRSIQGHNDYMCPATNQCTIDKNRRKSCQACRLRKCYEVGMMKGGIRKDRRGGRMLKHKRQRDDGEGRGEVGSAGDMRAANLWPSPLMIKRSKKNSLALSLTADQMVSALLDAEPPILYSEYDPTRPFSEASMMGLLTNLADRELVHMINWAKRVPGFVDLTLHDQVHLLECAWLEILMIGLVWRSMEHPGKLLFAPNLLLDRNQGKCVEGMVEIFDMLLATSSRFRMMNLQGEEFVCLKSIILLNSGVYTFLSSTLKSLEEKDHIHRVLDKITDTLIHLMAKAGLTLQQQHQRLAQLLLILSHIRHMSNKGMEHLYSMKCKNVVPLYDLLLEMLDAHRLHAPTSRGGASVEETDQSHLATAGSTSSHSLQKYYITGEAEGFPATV
In short: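 Luciferase signal from VM7Luc4E2 ERE-reporter cells, co-dosed with test compound and 0.1 nM final 17beta-estradiol for 22 h, read with ONE-Glo.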

[3] = qHTS assay to identify small molecule HDAC inhibitors (AID 1259364); note: potency is the fitted concentration of half-maximal effect;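 note: wild-type HCT-116 cells with endogenous class I/II HDAC activity; nearly all actives have a fitted effect of over 45% in size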
In short: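 HCT-116 wt cells, 1,500/well, overnight attach. Compounds (DMSO) 2 h, 37 °C. HDAC-Glo I/II, 30 min RT. Luminescence.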

[4] = qHTS assay to identify small molecule HDAC inhibitors - cell viability counter screen (AID 1259365); note: series mostly up to about 92 µM; nearly all actives have a fitted effect of over 50% in size
In short: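 CellTiter-Glo luminescence (30 min, room temperature) reported viability after a 2 h compound exposure at 37 C. Cells: wild-type HCT-116, 1,500 per well, seeded the night before.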

[5] = qHTS assay to identify small molecule agonists of the sonic hedgehog signaling (Shh) pathway (AID 1259368; calls by dose curve;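 note: NIH/3T3-derived 3T3Gli1-Luc cells carrying a stable Gli1-driven firefly luciferase reporter; series mostly up to about 92 µM; nearly all actives have a fitted effect of over 15% in size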)
In short: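 Following a 24 hr incubation with DMSO-dissolved compounds at 37 C, 5% CO2, Gli1-Luc NIH/3T3-derived cells received luciferase reagent for 30 min at room temperature prior to luminescence measurement.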

[6] = qHTS assay to identify small molecule antagonists of the sonic hedgehog signaling (Shh) pathway (AID 1259369; calls by dose curve; note: nearly all actives have a fitted effect of over 45% in size; note: potency is the fitted concentration of half-maximal effect)
In short: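 Read-out is luminescence from a firefly luciferase gene controlled by the Gli1 response element, in 3T3Gli1-Luc cells pre-incubated 4hr then exposed to compounds and conditioned medium for 24hr.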

[7] = qHTS assay to identify small molecule agonists of the estrogen receptor beta (ER-beta) signaling pathway - cell viability counter screen (AID 1259380); note: nearly all actives have a fitted effect of over 30% in size; note: potency is the fitted concentration of half-maximal effect
In short: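 Compounds dissolved in DMSO were pin-transferred onto ER-beta-UAS-bla HEK293T cells that had settled 6 hr, and exposure ran 16 hr at 37C. Following the reporter read, CellTiter-Glo luminescence after 30 min at room temperature indicated cytotoxicity.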

[8] = qHTS assay to identify small molecule antagonists of the estrogen receptor beta (ER-beta) signaling pathway - cell viability counter screen (AID 1259382); note: nearly all actives have a fitted effect of over 55% in size; note: potency is the fitted concentration of half-maximal effect
In short: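 CellTiter-Glo ATP luminescence measured after the LiveBLAzer read in the same wells; ER-beta-UAS-bla HEK293T cells, 16 hr compound treatment with 1nM 17-beta-estradiol agonist at 37C, 5% CO2.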

[9] = molecular target: Estrogen receptor (Homo sapiens) (UniProt P03372); test: qHTS assay to identify small molecule agonists of the estrogen receptor alpha (ER-alpha) signaling pathway in the presence of an antagonist (AID 1259383; calls by dose curve; note: top concentration of the series differs between compounds; nearly all actives have a fitted effect of over 15% in size)
In short: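 Luminescent ERE-luciferase reporter, VM7Luc4E2 cells (endogenous ER-alpha); 10.0nM ICI-182,780 final; 15-point compound titration; 22hr at 37C; ONE-Glo, 30min RT.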

[10] = qHTS assay to identify small molecule agonists or antagonists of the thyroid stimulating hormone receptor (TSHR) signaling pathway - wild type cell line counter screen (AID 1259384; calls by dose curve)
In short: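 Wild-type Hek293 cells, 800/well, 18 h at 37C, then compound with Ro20-1724 for 30 min RT. cAMP by HTRF (cAMP-d2/anti-cAMP cryptate), 1 h RT, fluorescence read. 15 concentrations, triplicates.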

[11] = A CellTox Green Cytotoxicity Assay to monitor cytotoxicity in HepG2 cells - 8 hour (AID 1224890); note: nearly all actives have a fitted effect of over 45% in size; note: potency is the fitted concentration of half-maximal effect
In short: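 Cytotoxicity was tracked as dead-cell DNA fluorescence in HepG2 cells treated with test compounds at 37 C; each time-point value comes from one kinetic series spanning 0, 8, 16, 24, 32 and 40 h.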

[12] = molecular target: Androgen receptor (Homo sapiens) (UniProt P10275); test: qHTS assay to identify small molecule antagonists of the androgen receptor (AR) signaling pathway using the MDA cell line in the presence of 0.5 nM R1881 (AID 1259243); note: nearly all actives have a fitted effect of over 50% in size; note: potency is the fitted concentration of half-maximal effect
Chain of Androgen receptor (Homo sapiens) (P10275 whole entry, looked up): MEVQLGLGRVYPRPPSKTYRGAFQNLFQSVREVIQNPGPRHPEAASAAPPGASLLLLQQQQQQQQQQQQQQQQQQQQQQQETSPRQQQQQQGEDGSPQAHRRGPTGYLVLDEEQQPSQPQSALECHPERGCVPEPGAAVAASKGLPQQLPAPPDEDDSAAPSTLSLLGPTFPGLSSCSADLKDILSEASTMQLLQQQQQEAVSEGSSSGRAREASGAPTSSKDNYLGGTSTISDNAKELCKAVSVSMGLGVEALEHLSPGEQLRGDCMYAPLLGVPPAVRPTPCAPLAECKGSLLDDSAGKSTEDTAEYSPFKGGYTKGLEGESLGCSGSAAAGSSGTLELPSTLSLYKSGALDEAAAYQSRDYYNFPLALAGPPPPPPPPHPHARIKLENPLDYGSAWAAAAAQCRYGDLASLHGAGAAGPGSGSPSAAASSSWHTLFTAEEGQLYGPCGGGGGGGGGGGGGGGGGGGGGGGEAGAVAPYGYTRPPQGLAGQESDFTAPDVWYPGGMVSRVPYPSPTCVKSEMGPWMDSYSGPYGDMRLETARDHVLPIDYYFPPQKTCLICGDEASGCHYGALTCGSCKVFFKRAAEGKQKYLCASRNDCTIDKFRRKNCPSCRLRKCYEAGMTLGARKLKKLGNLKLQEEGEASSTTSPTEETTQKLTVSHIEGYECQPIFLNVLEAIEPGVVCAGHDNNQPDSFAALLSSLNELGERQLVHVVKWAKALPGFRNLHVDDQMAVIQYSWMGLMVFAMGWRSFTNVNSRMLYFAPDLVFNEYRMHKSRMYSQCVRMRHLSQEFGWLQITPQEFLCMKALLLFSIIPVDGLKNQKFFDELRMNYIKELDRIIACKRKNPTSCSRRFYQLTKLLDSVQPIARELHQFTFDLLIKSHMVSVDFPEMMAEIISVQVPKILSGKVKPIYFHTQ
In short: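 Luminescence from an AR/GR-responsive MMTV-luciferase construct in MDA-kb2 breast carcinoma cells, read 30 min after ONE-Glo, following 16 hr co-treatment with compounds and 0.5 nM R1881.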

[13] = qHTS assay to identify small molecule agonists of the sonic hedgehog signaling (Shh) pathway - cell viability counter screen (AID 1259366); note: nearly all actives have a fitted effect of over 50% in size; note: potency is the fitted concentration of half-maximal effect
In short: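 Cytotoxicity counter screen: CellTiter-Fluor reagent added after 23 h compound exposure, then 1 h at 37C and fluorescence read. Cells were 3T3 Gli1-Luc, seeded 2,000 per well and dosed 4 h post-plating.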

[14] = qHTS assay to identify small molecule antagonists of the sonic hedgehog signaling (Shh) pathway - cell viability counter screen (AID 1259367); note: nearly all actives have a fitted effect of over 55% in size; note: potency is the fitted concentration of half-maximal effect
In short: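 Fluorescence read-out (CellTiter-Fluor, 1 hr at 37C) taken after 23 hr compound treatment of 3T3 Gli1-Luc cells stimulated with conditioned medium. Cells were seeded at 2,000 per well and pre-incubated 4 hr.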

[15] = molecular target: Androgen receptor (Homo sapiens) (UniProt P10275); test: qHTS assay to identify small molecule agonists of the androgen receptor (AR) signaling pathway in the presence of an antagonist (AID 1259381; calls by dose curve; note: nearly all actives have a fitted effect of over 15% in size)
In short: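 Plated MDA-kb2 cells (3,000/well) were pre-incubated 5hr, given nilutamide (3.0uM final) or buffer, then dosed with compounds in DMSO at 15 concentrations. Luciferase activity was quantified by luminescence after 16hr at 37C.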

[16] = qHTS assay to identify small molecule agonists of the androgen receptor (AR) signaling pathway in the presence of an antagonist - cell viability counter screen (AID 1259379); note: nearly all actives have a fitted effect of over 25% in size; note: potency is the fitted concentration of half-maximal effect
In short: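 Each compound was tested at 15 concentrations on MDA-kb2 cells in the presence of 3.0uM nilutamide. Viability was measured by CellTiter-Fluor fluorescence after a 16 hr incubation at 37C in a CO2-free atmosphere.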

[17] = molecular target: Estrogen receptor beta (Homo sapiens) (UniProt Q92731); test: qHTS assay to identify small molecule agonists of the estrogen receptor beta (ER-beta) signaling pathway (AID 1259377; active = well fitted activation curve with a large enough effect in the signal ratio in the repeat runs, not every such curve was filed as active; the % refers to the signal ratio)
Chain of Estrogen receptor beta (Homo sapiens) (Q92731 whole entry, looked up): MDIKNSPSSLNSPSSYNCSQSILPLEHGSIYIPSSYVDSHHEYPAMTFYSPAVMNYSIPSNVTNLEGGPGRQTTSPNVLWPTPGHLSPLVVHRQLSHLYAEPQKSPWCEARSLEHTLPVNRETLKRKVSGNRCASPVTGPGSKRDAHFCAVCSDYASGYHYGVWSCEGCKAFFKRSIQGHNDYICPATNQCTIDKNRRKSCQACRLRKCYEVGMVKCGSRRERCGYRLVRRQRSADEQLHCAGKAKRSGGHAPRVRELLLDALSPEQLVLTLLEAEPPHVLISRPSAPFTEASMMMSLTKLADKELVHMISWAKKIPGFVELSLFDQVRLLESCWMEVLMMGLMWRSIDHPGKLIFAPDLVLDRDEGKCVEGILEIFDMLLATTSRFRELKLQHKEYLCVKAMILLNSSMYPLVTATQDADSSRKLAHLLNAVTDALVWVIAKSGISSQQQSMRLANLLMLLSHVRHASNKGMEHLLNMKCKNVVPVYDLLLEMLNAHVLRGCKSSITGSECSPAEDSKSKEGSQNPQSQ
In short: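 Ratiometric beta-lactamase FRET read-out came after 2 h substrate loading at room temperature. It followed 16 h compound treatment at 37C of GripTite HEK293T cells carrying a UAS-bla reporter, plated in 2% charcoal-stripped FBS medium.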

[18] = qHTS assay to identify small molecule phospholipidosis (PLD) inducers (AID 1259344; active = well fitted curve in the direction sought with a large enough effect; an effect the other way counts as inactive or inconclusive)
In short: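 Read-out is LipidTOX Red fluorescence (ex 595/em 615) imaged in HepG2 cells after 24 h compound exposure at 37 C, with Hoechst nuclear counterstain (ex 352/em 461) allowing per-cell normalisation.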

[19] = qHTS assay to identify small molecule antagonists of the androgen receptor (AR) signaling pathway using the MDA cell line in the presence of 0.5 nM R1881 - cell viability counter screen (AID 1259242); note: nearly all actives have a fitted effect of over 45% in size; note: potency is the fitted concentration of half-maximal effect
In short: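 Cells seeded at 3,000/well and allowed 5 hr at 37C, 0% CO2 before compound transfer and R1881 (0.5 nM final) addition; 16 hr later, live-cell protease fluorescence indicated cytotoxicity.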

[20] = molecular target: Estrogen receptor beta (Homo sapiens) (UniProt Q92731); test: qHTS assay to identify small molecule antagonists of the estrogen receptor beta (ER-beta) signaling pathway (AID 1259378; active = well fitted inhibition curve with a large enough effect in the signal ratio in the repeat runs, not every such curve was filed as active; the % refers to the signal ratio; note: potency is the fitted concentration of half-maximal effect)
In short: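 ER-beta-UAS-bla HEK293T cells in 2% charcoal-stripped FBS medium treated with compound plus 1nM final 17-beta-estradiol for 16 hr at 37C. Beta-lactamase reporter read by FRET substrate fluorescence after 2 hours at room temperature.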

Measured: Potency

CN1CCCC(CC2c3ccccc3Sc3ccccc32)C1 (configuration not stated)
active: [6] 6.68 µM | [7] 18.8 µM | [8] 11.9 µM
inactive: [1] | [2] | [3] | [4] | [5] | [9] | [10]

COc1cc(C(=O)NC2CCN(C)CC2)ccc1Nc1ncc2c(n1)N(C1CCCC1)CC(F)(F)C(=O)N2C
inactive: [12] | [3] | [4] | [5] | [15] | [9]
active: [11] 50.4 µM | [2] 2.81 µM | [13] 5.6 µM | [14] 0.791 µM | [6] 0.112 µM | [7] 22.3 µM | [8] 15.8 µM

CC(C)C(O)(c1ccc(OC(F)(F)F)cc1)c1cncnc1 (configuration not stated)
inactive: [11] | [1] | [3] | [4] | [13] | [14] | [5] | [16] | [7] | [8]

Clc1cc(Cl)nc(Cl)n1
inactive: [11] | [1] | [3] | [4] | [13] | [14] | [5] | [6] | [17] | [7] | [8]

Nc1nc2ccc([N+](=O)[O-])cc2s1
inactive: [18] | [5] | [10]
active: [11] 49 µM | [12] 6.86 µM | [3] 17.7 µM | [6] 48.6 µM

CCCCN1CCCC1C(=O)Nc1c(C)cc(C)cc1C (configuration not stated)
inactive: [1] | [19] | [2] | [18] | [3] | [4] | [13] | [5] | [6] | [17] | [16] | [7] | [8] | [9] | [10]

O=C1c2ccccc2C(=O)C1(O)O
active: [14] 54.8 µM | [6] 15.4 µM
inactive: [11] | [1] | [3] | [20] | [16] | [8] | [9] | [10]

CCOC(=O)OC(C)OC(=O)[C@@H]1N2C(=O)[C@@H](NC(=O)[C@H](N)c3ccccc3)[C@H]2SC1(C)C (some centres not stated)
inactive: [11] | [18] | [3] | [4] | [13] | [14] | [5] | [6] | [17] | [20] | [16] | [7] | [8]

CC(CC1c2ccccc2CCc2ccccc21)CN(C)C (configuration not stated)
active: [7] 33.5 µM | [8] 21.1 µM
inactive: [11] | [3] | [4] | [13] | [14] | [5] | [17] | [16] | [9]

Cc1cc(O)ccc1O
inactive: [11] | [19] | [3] | [4] | [5] | [17]
active: [13] 13.8 µM | [20] 55.1 µM | [7] 61.8 µM | [8] 61.8 µM

O=C1c2ccccc2C(=O)c2c(O)c(O)cc(O)c21
inactive: [11] | [3] | [4] | [5] | [6] | [7] | [15] | [8] | [9] | [10]
active: [16] 30.6 µM

CC(=O)OCCN(CCOC(C)=O)c1ccc(N=Nc2ccc([N+](=O)[O-])cc2C#N)cc1
inactive: [11] | [5] | [17] | [8] | [10]
active: [19] 54.5 µM | [3] 27.3 µM | [13] 48.6 µM | [14] 54.5 µM | [6] 30.6 µM | [16] 54.5 µM
